# Compound activity from PubChem BioAssay.
# Hits are enriched below; roughly 12% of the tested compounds scored in any of these assays.
# JMJD2A Tudor inh: blocks the human JMJD2A Tudor domain. O75164. AlphaScreen JMJD2A-Tudor / H3K4me3 peptide binding. Potency, µM (top dose mostly 114 µM), without a hit: at the top dose activity change, negative = inhibition, hits mostly inhibitors. 390,000 tested, 4.4% active. AID 504339; further: potency means the concentration at half of the fitted maximal effect; on the % scale 0 is the no-effect control and ±100 the full control effect; nearly all actives have a fitted effect of over 50% in size
# G9a inh: blocks human histone lysine methyltransferase G9a; Q96KQ7; G9a H3K9 monomethylation, AlphaScreen, 2 h; Potency, µM (doses to about 102 µM), inactives show at the highest dose activity, negative = inhibition, actives largely listed as inhibitors; 350,000 tested, 8.8% active; AID 504332; further: potency means the concentration at half of the fitted maximal effect; on the % scale 0 is the no-effect control and ±100 the full control effect; nearly all actives have a fitted effect of over 75% in size
# Target sequence (Q96KQ7 913-1193 limits assumed): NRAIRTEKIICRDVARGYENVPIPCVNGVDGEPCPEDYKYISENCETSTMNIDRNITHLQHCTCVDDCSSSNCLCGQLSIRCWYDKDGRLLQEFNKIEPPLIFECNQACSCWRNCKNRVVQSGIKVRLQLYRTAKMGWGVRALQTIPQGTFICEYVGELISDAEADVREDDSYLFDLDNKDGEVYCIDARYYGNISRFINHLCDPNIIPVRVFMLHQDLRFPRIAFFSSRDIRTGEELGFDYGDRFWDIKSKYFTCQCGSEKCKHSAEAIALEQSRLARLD
#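 G9a (20 nM) was preincubated 15 min with compound, then reacted 2 h at room temperature with 500 nM biotin-H3K9 peptide and 20 µM SAM. Monomethyl-H3K9 detected by AlphaScreen using anti-H3K9me1 antibody.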
# HP1b binding inh: inhibitors of HP1-beta chromodomain binding to methylated histone tails; P83916; AlphaScreen HP1-beta / biotin-H3K9me3 peptide binding; Potency, µM (series often up to 114 µM), without a hit: at the top dose activity change, negative = inhibition, actives largely listed as inhibitors; 390,000 tested, 0.56% active; AID 540317; further: potency means the concentration at half of the fitted maximal effect; nearly all actives have a fitted effect of over 70% in size
#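 AlphaScreen: HP1-beta (50 nM) preformed 30 min with biotin-H3(1-18)K9me3 peptide (50 nM) in PBS pH 7.4, 0.01% Tween-20. Compound added for 30 min at RT, then streptavidin donor/nickel chelate acceptor beads (10 ug/mL) for 30 min.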
# PLK1 PBD block: inhibitors of human PLK1 polo-box domain binding | P53350 | Plk1 PBD binding of FITC phosphopeptide, fluorescence polarization | Potency, µM, for the others: max response, negative = inhibition, hits mostly inhibitors | 360,000 tested, 2.8% active | AID 720504; further: potency means the concentration at half of the fitted maximal effect; series mostly up to about 57 µM; on the % scale 0 is the no-effect control and ±100 the full control effect; nearly all actives have a fitted effect of over 65% in size
# BAZ2B block: blocks human BAZ2B. Potency, µM (highest dose often 114 µM), without a hit: at the highest dose activity change, negative = inhibition, usual class: inhibitors. 360,000 tested, 4.4% active. AID 504333. AlphaScreen BAZ2B-H3K14Ac peptide displacement; further: potency means the concentration at half of the fitted maximal effect; on the % scale 0 is the no-effect control and ±100 the full control effect; nearly all actives have a fitted effect of over 60% in size
#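 Inhibition is scored as reduced AlphaScreen emission. The BAZ2B/b-H3(5-23)K14Ac complex (50 nM each) in PBS pH 7.4, 0.01% Tween-20 meets compound (up to 110 uM) for 30 min at RT before bead addition.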
# PI5P4Ka inh: PI5P4K alpha (human) kinase inhibition. PI5P4Kalpha enzyme, ADP-Glo luminescence, 60 min; hits give low values. 330,000 tested, 1.2% active. max response, %. P48426; active means max response of -50% or lower; inconclusive means between -30% and -50%; inactive means -30% or higher; further: value at the top dose of about 77 µM; on the % scale 0 is the no-effect control and ±100 the full control effect
# Target sequence (P48426 whole entry, looked up): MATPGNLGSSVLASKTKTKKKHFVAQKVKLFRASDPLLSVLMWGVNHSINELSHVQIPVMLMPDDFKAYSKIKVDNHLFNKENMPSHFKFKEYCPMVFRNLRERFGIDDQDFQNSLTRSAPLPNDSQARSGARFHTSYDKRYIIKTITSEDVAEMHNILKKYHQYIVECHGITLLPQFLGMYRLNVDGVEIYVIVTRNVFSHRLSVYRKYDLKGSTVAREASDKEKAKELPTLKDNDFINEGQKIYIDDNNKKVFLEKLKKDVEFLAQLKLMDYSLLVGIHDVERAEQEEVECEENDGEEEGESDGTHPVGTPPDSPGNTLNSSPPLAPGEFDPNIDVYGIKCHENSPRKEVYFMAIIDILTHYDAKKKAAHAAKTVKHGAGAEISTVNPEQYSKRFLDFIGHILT
#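 Enzyme plus substrate dispensed, test compounds pinned in, then ATP (5 microM final) added. After 60 min at RT, ADP-Glo reagent 1 for 45 min and reagent 2 for 30 min preceded luminescence imaging.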
# An asterisk follows results filed as active; u = inconclusive; x = not tested or not shown; ! = not confirmed by another sample; [ ] = dose if it differs, or a comment. Unless noted, the call rests on the fitted dose curve; in most records, active means well fitted curve in the direction sought with a large enough effect; inconclusive means small, poorly fitted or top-dose-only effect, or another doubt; inactive means no such curve, though single readings can be large; an effect the other way counts as inactive or inconclusive.
SMILES,JMJD2A Tudor inh,G9a inh,HP1b binding inh,PLK1 PBD block,BAZ2B block,PI5P4Ka inh
CCCCNC(=O)C1CCCN(Cc2nc(-c3ccc(Cl)cc3)oc2C)C1 (stereo unspecified),-9%,-24%[59 µM],34%,x,u,x
Cc1oc(-c2ccc(Cl)cc2)nc1CS(=O)CC(=O)N1CCC2(CC1)OCCO2 (stereo unspecified),-7%,33%[59 µM],9%,-15%,u,x
CC=C(C)C(=O)O[C@H]1C(C)=C2[C@@H]3OC(=O)[C@@](C)(O)[C@@]3(O)[C@@H](OC(=O)CCC)C[C@](C)(OC(C)=O)[C@@H]2[C@@H]1OC(=O)CCCCCCC,x,10%[59 µM],x,x,x,x
CCOC(=O)C(NC(C)=O)C(OC(C)=O)c1cccc(N(CCCl)CCCl)c1 (stereo unspecified),-15%,14µM*,18%,-1%,-18%,-4
CN1CN=C(N[N+](=O)[O-])N(Cc2ccco2)C1,-11%,-9%[59 µM],35%,-3%,-31%,-6
Cc1oc(-c2ccc(Cl)cc2)nc1CN1CCC(C(=O)NCCCN2CCN(c3cccc(Cl)c3)CC2)CC1,u,10µM*,-12%,x,u,x
O=[N+]([O-])NC1=NCN(Cc2ccco2)CN1Cc1ccco1,u,-27%[59 µM],u,27µM*,-10%,-12
Cc1ccc(S(=O)(=O)CC(=O)c2cc(C)c(OC(=O)N(C)C)c(C)c2)cc1,-10%,-5%,47%,-1%,-13%,1
Cc1cc(C(=O)CS(=O)c2ccc(F)cc2)cc(C)c1OC(=O)N(C)C (stereo unspecified),-7%,40µM*,34%,12µM*,-13%,-7
Cn1c(O)c(C=Nc2ccccc2Sc2ccccc2)c(=O)n(C)c1=O,23%[57.1 µM],11%[59 µM],99%,-25%,1%,-7
CCN(CC)C(=O)Oc1ccc(Cl)c2ccccc12,47%,129%,74%,-5%,78%,x
O=C1NC(=O)N(CCNc2ncc(C(F)(F)F)cc2Cl)C(=O)C1Cc1ccc(Cl)cc1 (stereo unspecified),-8%,50µM*,20%,-9%,-15%,-1
S=c1[nH]nc(-c2cccs2)n1C1CCCCC1,6.3µM*,x,10%,-22%,-4%,-5
Cc1ccccc1NC(=O)Oc1cccc(OC(=O)c2ccccc2)c1,-11%,26%,62%,8%,-2%,11
COc1c2c(cc3c1OCO3)C13C=CC(OC)CC1N(C2)CC3O (stereo unspecified),x,-30%[2.33 µM],x,x,x,x
Clc1ccc2c(c1)C(c1ccccc1)=NCc1nncn1-2,x,-29%[12.7 µM],x,x,x,x
C[C@@H]1OC(=O)[C@H]2C[C@H]3CCCC[C@@H]3[C@@H](/C=C/[C@H]3CCC[C@H](C)N3C)[C@@H]12,x,25%[59 µM],x,x,x,x
NCCCC[C@H](N[C@@H](CCc1ccccc1)C(=O)O)C(=O)N1CCC[C@H]1C(=O)O,-17%,10µM*!,66%,-8%,-4%,1
O=C(C1CCCN(S(=O)(=O)c2cccc3nsnc23)C1)N1CCN(c2cccc(Cl)c2)CC1 (stereo unspecified),u,u,5%,x,x,x
O=C(c1cccc(Cl)c1)C1CCCN(Cc2cccc3cnccc23)C1 (stereo unspecified),45µM*,u,u,u,u,-5
COC(=O)c1ccccc1OP(=O)(c1cccc([N+](=O)[O-])c1)c1cccc([N+](=O)[O-])c1,-22%,x,u,-7%,u,-4
COc1ccc(NC(=S)NC(NC(=O)CF)C(Cl)(Cl)Cl)cc1[N+](=O)[O-] (stereo unspecified),u,22µM*,u,30µM*,u,u
N.N.N.N.N.N.N.N.N.N.N.N.N.N.O.O.[Cl-].[Cl-].[Cl-].[Cl-].[Cl-].[Cl-].[Ru].[Ru].[Ru],x,3.2µM*,x,x,x,x
COc1ccc2c(c1)/C(=C/c1cnc[nH]1)C(=O)N2,-30%,30%[59 µM],9%,-3%,50µM*,-18
Cc1ccc(Cl)cc1N1CCN(C(=O)C2CCN(Cc3nc(-c4ccc(Cl)cc4)oc3C)CC2)CC1,u,u,-16%,x,8.9µM*,x
SMILES,JMJD2A Tudor inh,G9a inh,HP1b binding inh,PLK1 PBD block,BAZ2B block,PI5P4Ka inh
COc1cccc(CCNCc2cccc(C(F)(F)F)c2)c1,2.5µM*,10µM*,u,-8%,56µM*,17
Cc1oc(-c2cccc(Cl)c2)nc1CN1CCC(C(=O)NCCCN2CCN(c3ccc(F)cc3)CC2)CC1,-28%,u,-1%,x,22µM*,x
O=C(COc1ccccc1[N+](=O)[O-])N1CCN(CCc2ccncc2)CC1,-16%,-30%[59 µM],38%,x,-29%,x
O=C(CF)NC(NC(=S)Nc1cccc([N+](=O)[O-])c1)C(Cl)(Cl)Cl (stereo unspecified),-28%,35µM*,20%,-20%,-39%,-4
CCCCn1c(C)c(C(=O)OCC)c2c(CN3CCCC3)c(O)ccc21,-31%,40µM*,6%,-15%,-35%,2
COc1cc(OC)c(/C=C2\C(=O)Nc3ccccc32)c(OC)c1,56µM*,u,u,-14%,45µM*,5
Cn1c(N)c(Sc2ccccc2[N+](=O)[O-])c(=O)n(C)c1=O,-5%,45µM*,5%,-25%,-2%,4
O=c1c(C=NCc2cccs2)c(O)n(C2CCCCC2)c(=O)n1C1CCCCC1,-8%,3%,25%,-13%,-20%,3
CCCCn1c(C)c(C(=O)OCC)c2c(CN3CCOCC3)c(O)ccc21,u,u,-9%,-6%,-38%,x
CC(C)(C)c1ccc(C(=O)Nc2ccc3nc(SCC(=O)N4CCCC4)sc3c2)cc1,-21%,5%[59 µM],45%,x,-9%,x
Cc1ccc(C)c(N2CCN(C(=O)C3CCN(Cc4nc(-c5cccc(Cl)c5)oc4C)CC3)CC2)c1,40µM*,u,-23%,x,8.9µM*,x
COc1ccc(-c2noc(=O)n2Cc2cc(C)ccc2C)cc1,42%,-3%,56%,1%,-20%,14
CCCCC/C=C\C/C=C\C/C=C\C/C=C\CCCC(=O)NC1CC1,x,69%[59 µM],x,x,x,x
O=C(NCCCN1CCCC1)c1ccc2c(c1)N(Cc1cccc(Cl)c1)C(=O)c1ccccc1S2=O (stereo unspecified),-20%,40µM*,19%,-2%,-11%[57.1 µM],-5
Cc1cc(N2C(=O)CC(N3CCC(n4c(=O)[nH]c5ccccc54)CC3)C2=O)no1 (stereo unspecified),-18%[11.4 µM],u,-4%,27µM*,0%,-24
Cc1ccc2c(c1)C1CN(C)CCC1N2C(=O)Cc1cccs1 (stereo unspecified),-20%,79µM*,10%,-13%,-4%,x
O=C(NCc1ccccc1)Oc1cccc(Cl)c1,-17%,5%[59 µM],6%,8.4µM*,6%,-8
